These results are taken from PubChem BioAssay (NCI).

Holding throughout (experiment): NCI-60 one-dose screen, 48 h (100 = growth as untreated, 0 = no growth, -100 = all killed)
What all share (settings): 10 µM unless noted

Test [1] relates to SR leukemia.
The subject of test [2] is RPMI-8226 leukemia.
The subject of test [3] is OVCAR-8 ovarian.
The test system of test [4] is OVCAR-5 ovarian.
In test [5] the test system is OVCAR-4 ovarian.
Test [6] concerns SK-OV-3 ovarian.
Test [7] relates to IGROV1 ovarian.
The test system of test [8] is OVCAR-3 ovarian.
For test [9], the system named is HS 578T breast.
Test [10] concerns NCI/ADR-RES ovarian.
For test [11], the system named is T-47D breast.
Test [12] deals with BT-549 breast.
In test [13] the test system is MDA-MB-435 melanoma.
For test [14], the system named is SW-620 colon.
In test [15] the test system is MCF7 breast.
Test [16] deals with HCT-116 colon.
For test [17], the system named is HCC-2998 colon.
Test [18] deals with KM12 colon.

About 83,000 compounds went through this panel and 20% of them were active in at least one assay; those are over-represented in the sample as a whole.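 Negative percent growth values reflect cell death: -40 means 40% of the cells present at the start died, and -100 means all died.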 A number with no mark means an inactive call. Activity calls are given as the source filed them. How the source made its calls: active means growth percent below 10; inactive means the rest.

Consider `CC(C)(C)n1cc(-c2ccnc(NCCCNS(=O)(=O)c3cccc4ccccc34)c2)c(-c2cccc(O)c2)n1`, for which the growth in [1] was -1.59% (active); in [2], -34.8% (active); in test [3] it was 30.6%; in [4], 48.4%; in test [5], 36.5%; in test [6] it was 71.4%. In addition, the growth in [7] was 41.7%; in test [8] it was 43.6%; in test [9], 36.6%; in test [10], 36.5%; in test [11] it was 7.41% (active); in test [12], 39.8%. The growth in test [13] is 36.4%; in test [14], 16.3%; in test [15], 11.5%; in [16], 29.4%; in test [17], -49.4% (active); in test [18], 14.3%.
As to `CC[n+]1ccc2c(c1)C(=O)c1nccc3c1c-2nc1ccccc13`, the growth in test [1] was 5.79% (active); in test [2], 66.2%; in test [3] it was -11.9% (active); in [4], 87.7%; in test [5] it was -67.7% (active); in [6], -9.56% (active). Also, the growth in test [7] is 17.1%; in [8], -14.6% (active); in test [9], -21.8% (active); in test [10], 75.1%; in test [11] it was 8.59% (active); in test [12] it was -82.7% (active). In addition, the growth in test [13] is 4.27% (active); in [14], 5.32% (active); in [15], -6.21% (active); in test [16], -27.8% (active); in test [17], -21% (active); in [18], 8.87% (active).
As to `O=C(N/N=C/c1ccc(O)cc1O)c1cccnc1`, the growth was -6.2% (active) in test [1]; 44.6% in test [2]; -8.42% (active) in test [3]; 77.6% in test [4]; 32.6% in [5]; 46.8% in [6]. Also, the growth is 44.3% in [7]; 19.8% in [8]; 71.6% in [9]; 19.1% in test [10]; 26.9% in test [11]; 59.5% in test [12]. Moreover, the growth was 63.8% in test [13]; 44.6% in test [14]; 7.27% (active) in test [15]; 29.8% in test [16]; 35.1% in test [17]; 58.3% in test [18].
In the case of `Oc1c(Cl)cc(Cl)cc1CNc1nccnn1`, the growth was 93.5% in test [1]; 105% in test [2]; 108% in test [3]; 101% in test [4]; 106% in [5]; 107% in test [6]. For the same molecule, the growth was 96.3% in test [7]; 92.1% in test [8]; 114% in test [9]; 98.5% in [10]; 105% in test [11]; 105% in [12]. In addition, the growth in test [13] is 99.3%; in [14], 102%; in test [15] it was 99.2%; in test [16] it was 98.1%; in test [17], 98.6%; in test [18], 93.1%.
For the molecule `COc1cccc(-n2cc(-c3nc(Nc4cc(C)[nH]n4)c4ccccc4n3)nn2)c1`, the growth is 27.8% in test [1]; 48.4% in [2]; 38.3% in test [3]; 56.5% in test [4]; 17.2% in test [5]; 10.8% in [6]. For the same molecule, the growth was 18% in [7]; 59.4% in [8]; 46.4% in test [9]; 30.6% in test [10]; 17.6% in test [11]; 49.3% in test [12]. Besides, the growth was 34% in test [13]; 66.5% in [14]; 37.6% in test [15]; 41.5% in test [16]; 44.5% in test [17]; 23% in test [18].
In the case of `Cc1ccc(NC(=O)c2sc3nc4c(cc3c2N)C(=O)CCC4)cc1C`, the growth in test [1] was 22.9%; in [2] it was 11.4%; in test [3] it was 31.6%; in [4], 32.6%; in test [5], 76%; in test [6] it was 4.9% (active). In addition, the growth in test [7] is 23.9%; in test [8] it was -10.2% (active); in [9] it was 28.1%; in test [10], 10.9%; in test [11] it was 24.1%; in test [12] it was 48.7%. Further, the growth in test [13] is -55.5% (active); in [14] it was 18.9%; in [15], 10.7%; in test [16] it was 28.4%; in [17], 27.3%; in [18] it was 19.5%.
Take `Nc1nc2ccc(-c3nc4ccc5[nH]ncc5c4c4c3CCC4)cc2s1`: the growth was 20.7% in [1]; -49% (active) in test [2]; 28.6% in test [3]; 47.6% in [4]; 19.3% in test [5]; -21.7% (active) in test [6]. Further, the growth in test [7] was 21.4%; in test [8], 39.4%; in [9], 7.12% (active); in test [10], 27.8%; in [11], 31.2%; in [12], 47.1%. For the same molecule, the growth was -35.5% (active) in [13]; 6.95% (active) in test [14]; 13% in test [15]; 15.9% in test [16]; 50.9% in test [17]; 25.1% in [18].
With `CCN(CC)CC(O)c1cc(-c2ccc(Cl)cc2)nc2c(C)c(Cl)ccc12` (configuration not stated), the growth in test [1] is -79.5% (active); in test [2], -32.2% (active); in [3], -82.7% (active); in test [4], -97.3% (active); in test [5], -26% (active); in [6], 29.2%. Besides, the growth in test [7] was -84.7% (active); in [8] it was -100% (active); in test [9], -62.4% (active); in [10], -84.7% (active); in test [11], -89.2% (active); in test [12], -36.1% (active). The growth in test [13] is -90% (active); in [14], -85.8% (active); in test [15], -92% (active); in [16] it was -100% (active); in [17] it was -97.4% (active); in test [18], -100% (active).
For `O=C(Nc1ccc(CN2CCOCC2)cc1)c1[nH]ncc1Nc1ncnc2sccc12`, the growth in [1] is -4.39% (active); in test [2], -3.98% (active); in test [3], 11.6%; in [4], 16.1%; in test [5], 13.6%; in test [6], 33%. The growth is 16.7% in test [7]; -15.7% (active) in test [8]; -2.92% (active) in test [9]; 4.5% (active) in [10]; 17.5% in [11]; -8.71% (active) in test [12]. The growth in test [13] was 18.1%; in [14], 5.35% (active); in test [15], 8.76% (active); in [16], 6.07% (active); in test [17], -9.48% (active); in [18], 0.0776% (active).
